Pf growth 48h: P. falciparum growth inhibition at 48 hours (one generation). Potency, µM (titrated, usually from 28.7 µM), without a hit: at the highest dose activity change, negative = inhibition, actives largely listed as inhibitors. 310,000 compounds, 5.9% hits. AID 504832. P. falciparum luciferase growth in erythrocytes, 48 h; also: % is scaled to controls: 0 for no effect and ±100 for the full control effect
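First compound was added to culture medium, then infected red cells at 0.1% parasitemia and 2% hematocrit (final). After incubation at 37 C under 5% CO2, luciferase detection reagent was dispensed and light output recorded.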
Sm TGR inh: S. mansoni TGR enzyme inhibition | Q962Y6 | purified TGR, DTNB reduction, TNB absorbance 405 nm | Potency, µM (series often up to 114 µM), inactives show at the top dose activity change, negative = inhibition, hits mostly inhibitors | 360,000 compounds, 3% hits; also: % is scaled to controls: 0 for no effect and ±100 for the full control effect; nearly all actives have a fitted effect of over 60% in size
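TGR 20 nM + NADPH 100 uM (dispensed conc.), cpd preinc 15 min RT; start with NADPH (500 uM addition) then DTNB (15 mM addition). Kinetic TNB absorbance, 405 nm filter. Four-parameter Hill fit across titration.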
Pf growth 96h: P. falciparum growth inhibition at 96 hours; P. falciparum luciferase reporter growth, 96 h; Potency, µM (doses to about 28.7 µM), without a hit: at the top dose activity change, negative = inhibition, usual class: inhibitors; 320,000 compounds, 6.9% hits; AID 504834; also: % is scaled to controls: 0 for no effect and ±100 for the full control effect
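P. falciparum expressing integrated firefly luciferase grown in erythrocytes (2% hematocrit, 0.05% parasitemia final) with compounds for 96 hours at 37 C, 5% CO2. Growth inhibition read as loss of luminescence after adding luciferase detection reagent.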
SARS PLpro yeast: inhibitors of SARS-CoV papain-like protease in yeast; S. cerevisiae expressing SARS-CoV PLpro, growth rescue; Potency, µM (highest dose often 32.9 µM), inactives show top-dose activity, positive = growth rescue, usual class: activators; 330,000 compounds, 0.19% hits; AID 485353; calls by dose curve; also: 0% is about no effect; nearly all actives have a fitted effect of over 55% in size
* hit, by the source's call; ? = inconclusive; . = no result given; [ ] = dose if it differs, or a comment. A selection: hits, their analogues and other compounds. The true share with any hit is near 12%. Unless noted, calls follow the shape of the dose curve; as a rule, active = well fitted curve in the direction sought with a large enough effect; inconclusive = small, poorly fitted or top-dose-only effect, or another doubt; inactive = no such curve, though single readings can be large; an effect the other way counts as inactive or inconclusive. Potency is read from the fitted curve at half-maximal effect.

SMILES	Pf growth 48h	Sm TGR inh	Pf growth 96h	SARS PLpro yeast
CCCCCC=CCC=CCCCCCCCC(=O)OCC	-5.7%	.	2.1%	.
CC1CCN(C(=O)Cn2c(=O)n(Cc3ccco3)c(=O)c3sccc32)CC1	-15.0%	1.2%	-8.8%	-6.0%
COC(=O)c1cc(NC(=O)c2cc(-c3ccc(Cl)cc3)oc2C(F)(F)F)ccc1N1CCOCC1	11.7µM*	0.4%	?	-5.4%
CCOc1ccc(-n2c(N)c(-c3nc4ccccc4n3C)c3nc4ccccc4nc32)cc1	3.0%	0.5%	2.94µM*	10.4%
CSc1nnc(NC(=O)c2nc(S(=O)(=O)Cc3cccc(C)c3)ncc2Cl)s1	-31.6%	20µM*	?	24.8%
C[C@H](CO)N1C[C@H](C)[C@@H](CN(C)Cc2ccc(Cl)c(Cl)c2)Oc2c(NS(=O)(=O)c3ccc(F)cc3)cccc2C1=O	.	.	.	3.8%
COCCN(C(=O)COC(=O)CCSc1ccc(F)cc1)c1c(N)n(Cc2ccccc2)c(=O)[nH]c1=O	?	-2.6%	27.1%	5.1%
Cc1cccc(NC(=O)c2ccc(C3SCC(=O)N3CCc3ccccc3)cc2)c1 (configuration not stated)	?	10.7%	3.4%	-16.0%
O=C(Nc1nc(-c2ccncc2)cs1)c1ccco1	-22.2%	-25.4%	?	-2.6%
Cc1cc(C(=O)NCC(c2ccco2)N2CCCC2)c2ccccc2n1 (configuration not stated)	?	-22.9%	10.4µM*	-2.5%
CCOC(=O)c1cc(-c2ccccc2)nc2c1c(C)nn2-c1ccccn1	?	-1.3%	.	-11.9%
CN(Cc1ccccc1F)C(=O)CN1c2cccc3cccc(c23)S1(=O)=O	-32.2%	-4.0%	1.8%	-12.5%
O=C(CSc1nc2nc3c(cc2c(=O)n1-c1ccccc1)CCCC3)Nc1ccccc1	?	-7.1%	11.7µM*	-20.6%
CCN1C(=O)[C@H]2[C@@H](c3ccc(-c4ccc5c(c4)OCO5)c(OC)c3)N[C@@](Cc3ccccc3)(C(=O)OC)[C@H]2C1=O	1.17µM*	-23.5%	?	-0.6%
CCN1C(=O)[C@H]2[C@H]3[C@H](O)[C@H](O)C/C(=N\OC[C@@H](C)[C@H](OCc4ccccc4)C(C)C)[C@@H]3CC[C@H]2C1=O	10.4µM*	-19.2%	?	5.4%
O=C(c1ccsc1)N1CCCC(Nc2cccc(F)c2)C1 (configuration not stated)	0.5%	6.3%	2.1%	-4.7%
CC(C)Oc1ccc(CNC(=O)c2ccc3c(c2)N(Cc2ccc(F)cc2)CCS3)cc1	.	7.8%	.	.
Cc1cccc(NC(=O)c2ccc([N+](=O)[O-])o2)n1	?	-19.0%	10.4µM*	-7.0%
CCN(c1ccccc1)S(=O)(=O)c1cc(C(=O)NCc2ccco2)ccc1C	11.7µM*	?	13.1µM*	-18.1%
COc1cccc(/C=N/NC(=S)Nc2cccc(S(=O)(=O)N(C)C)c2)c1	?	9.2%	2.6%	-0.7%
O=C(c1ccccc1)c1ccc(OCC(O)CNC2CCCc3ccccc32)cc1 (configuration not stated)	?	3.3%	10.4µM*	-16.7%
Cc1ccc2oc(C(=O)NCC(c3ccco3)N(C)C)c(C)c2c1 (configuration not stated)	23.3%	0.4%	44.6%	2.2%
Cc1ccc(O)c(-c2cc(C(F)(F)F)[nH]n2)c1	?	0.0%	14.7µM*	-4.2%
O=C(c1ccccc1Cl)N1N=C(c2cccs2)CC1c1cccc(O)c1 (configuration not stated)	?	1.8%	?	-0.3%
CC(=O)Nc1ccc(SC[C@H](c2ccccc2)N2CCN(CCc3ccccc3)CCC2=O)cc1	13.1µM*	14.1µM*	7.38µM*	1.4%
SMILES	Pf growth 48h	Sm TGR inh	Pf growth 96h	SARS PLpro yeast
Cc1[nH]nc2c1C1(C(=O)N(Cc3ccc(Cl)cc3)c3ccccc31)C(C#N)=C(N)O2 (configuration not stated)	13.1µM*	-6.6%	33.9%	-1.7%
Cc1ccc(N2CC(C(=O)OCC(=O)c3ccc(F)cc3)CC2=O)cc1 (configuration not stated)	12.6%	4.3%	2.94µM*	-5.7%
CC(OC(=O)c1ccc(-c2ccc([N+](=O)[O-])cc2)o1)C(=O)NC(N)=O (configuration not stated)	41.2%	4.47µM*	?	5.4%
N=c1ccn(Cc2c(Cl)cccc2Cl)cc1	?	12.4%	?	0.5%
O=C(c1ccncc1)N(Cc1ccco1)Cc1cc2ccccc2[nH]c1=O	-10.1%	-36.0%	?	-3.6%
Cc1cc(NC(=O)CCCn2c(C)c3cnn(-c4ccccc4)c(=O)c3c2C)ccc1Br	.	-6.0%	.	.
O=C(NCc1ccco1)c1ccc2ccccc2n1	7.6%	.	10.4µM*	-3.6%
CCc1ccc(NC(=O)COC(=O)C2(c3ccc(Cl)cc3)CCCC2)cc1	-15.5%	-6.8%	14.7µM*	4.7%
COc1ccc(C(c2nnnn2C2CCCC2)N2CCc3ccccc3C2)cc1OC (configuration not stated)	3.7µM*	?	34.8%	-6.9%
Cc1cc(C(=O)NC2CC(C)(C)Cc3c2cnn3-c2ccccc2)n(C)n1 (configuration not stated)	-2.8%	-23.9%	?	5.8%
CCCCCCCn1ccc(=N)cc1	0.928µM*	-7.2%	.	-3.1%
CCOC(=O)c1cc(-c2ccc3c(c2)OCCO3)nc2c1c(C)nn2CCC#N	9.28µM*	44.7%	.	4.2%
COc1cc(/C=C/C(=O)O)ccc1OS(=O)(=O)c1c(C)c(C)cc(C)c1C	10.4µM*	-10.5%	-71.0%	5.5%
Cc1nc2ccc(S(=O)(=O)NC(C(=O)N3CCN(c4cccc(Cl)c4)CC3)C(C)C)cc2s1 (configuration not stated)	.	-2.4%	.	.
Cc1ccc(CC(=O)O/N=C(\N)c2ccccn2)cc1	89.7%	-8.5%	-15.3%	-7.2%
CCCN1CCC(=O)N([C@H](CSc2ccc(C)cc2)CC(C)C)CC1	?	39.8µM*	-77.7%	1.2%
Clc1ccccc1C1NCc2ccccc2-n2cccc21 (configuration not stated)	-10.1%	7.3%	?	4.2%
COc1ccc(C(=O)Nc2nc3n(n2)C(c2ccc(Cl)cc2)C=C(c2ccccc2)N3)cc1OC (configuration not stated)	.	22.4µM*	.	.
CCOc1ccccc1N1CCN(C(=O)c2cn(CC3CCCCC3)nn2)CC1	10.6%	-18.4%	?	-8.6%
O=C(COC(=O)Cn1[nH]c(=O)c2ccccc2c1=O)NNC(=O)c1ccc(Br)cc1	3.1%	-24.1%	-1.5%	-4.4%
OC(CNC1CCCc2ccccc21)COc1ccc2ccccc2c1 (configuration not stated)	?	-17.1%	?	-2.3%
CS(=O)(=O)c1nc(S(=O)(=O)c2ccc(Cl)cc2)c(N2CCC3(CC2)OCCO3)s1	-13.1%	?	2.94µM*	-3.2%
CC(O)C(N)C(=O)O (configuration not stated)	-9.3%	.	-0.5%	.
Cc1ccc2c(c1)N(CC(=O)c1cccc(Cl)c1)C(=O)C(C)O2 (configuration not stated)	?	-28.7%	4.15µM*	1.2%
O=C1/C(=C/c2cccs2)SC(=S)N1CCC(=O)N1CCCCC1CCO (configuration not stated)	?	0.0%	11.7µM*	-4.4%
COc1ccc(N2CCN(C(=O)C(CC(C)C)NS(=O)(=O)c3ccc4nc(C)sc4c3)CC2)cc1 (configuration not stated)	.	2.0%	.	.

High-throughput results: PubChem BioAssay, National Center for Advancing Translational Sciences (NCATS)
